# In PubChem BioAssay (EPA / NIEHS):
# The source made the active and inactive calls. How the source made its calls: active means hit-call score of the fitted dose curve at least 0.9, where 1 is the maximum; inactive means score below 0.9.
# Read-out: Interleukin 6 (IL6), IL6 (gene 3569)
# Assay: BSK_BT_xIL6: BioMAP Diversity Plus: BT Assay for Interleukin 6 (IL6) Biomarker Activity (AID 2284228)
# Details: primary human B cells with PBMC
# Summary of the method: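 Human B cell plus PBMC co-culture exposed to test chemical for 24 h; secreted IL-6 quantified by Luminex xMAP bead assay. Activity fitted in the positive direction against DMSO as negative control and baseline.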
Structure (SMILES),outcome,AC50
CC(=O)/C=C/C1=C(C)CCCC1(C)C,inactive,
c1ccc2c(c1)c1cccc3ccc4cccc2c4c31,,2.63 µM (active)
CNC[C@H](O)c1cccc(O)c1,inactive,
CCCCCCCCCC=O,inactive,
CCCCC/C=C/C=C/C=O,,27.4 µM (active)
CC(C)c1ccc(C(C)C)cc1,inactive,
CCc1c(C)cc(N)c(CC)c1N,inactive,
CC(=O)O[C@]1(C(C)=O)CC[C@H]2[C@@H]3C[C@H](C)C4=CC(=O)CC[C@]4(C)[C@H]3CC[C@@]21C,inactive,
C=C[Si](OCC)(OCC)OCC,inactive,
Cc1ccc(O)c(C(C)(C)C)c1,inactive,
CC(C)Oc1ccccc1O,inactive,
CN(CCOc1ccc(CC2SC(=O)NC2=O)cc1)c1ccccn1 (stereo not drawn),inactive,
O=C=NC1CCC(CC2CCC(N=C=O)CC2)CC1 (stereo not drawn),inactive,
c1ccc2sc(SN(C3CCCCC3)C3CCCCC3)nc2c1,inactive,
O=C(O)C[C@H](O)C[C@H](O)/C=C/c1c(C2CC2)nc2ccccc2c1-c1ccc(F)cc1,inactive,
Cc1ccc(Nc2ccc(O)c3c2C(=O)c2ccccc2C3=O)cc1,inactive,
COC(=O)c1ccc(C)cc1,inactive,
N#Cc1ccc(CC(=NNC(=O)Nc2ccc(OC(F)(F)F)cc2)c2cccc(C(F)(F)F)c2)cc1,inactive,
O=[N+]([O-])c1cc(C(F)(F)F)ccc1Cl,inactive,

Structure (SMILES),outcome,AC50
C=C(C)C(=O)O[C@H]1C[C@@H]2CC[C@@]1(C)C2(C)C,inactive,
Nc1cc([N+](=O)[O-])ccc1Cl,inactive,
C#C[C@]1(O)CC[C@H]2[C@@H]3CCC4=Cc5oncc5C[C@]4(C)[C@H]3CC[C@@]21C,inactive,
CCn1c2ccccc2c2cc(N)ccc21,,11.6 µM (active)
CCCCCCCCCCCCCCCCCC(=O)OCC(CC)CCCC (stereo not drawn),inactive,
CCCCC(CC)COCCC#N (stereo not drawn),inactive,
CC(=O)Nc1ccccc1O,inactive,
O=C(O)c1cn(-c2ccc(F)cc2)c2cc(N3CCNCC3)c(F)cc2c1=O,inactive,
O=P(c1ccccc1)(c1ccccc1)c1ccccc1,inactive,
CCCCC(CC)COC(=O)/C=C\C(=O)OCC(CC)CCCC (stereo not drawn),,11.2 µM (active)
O=C(O)c1cn(C2CC2)c2cc(N3CCNCC3)c(F)cc2c1=O,inactive,
CC(C)(COC(=O)c1ccccc1)COC(=O)c1ccccc1,inactive,
Cc1ccc2n[nH]nc2c1,inactive,
O=C1CCCCCCCCCCCCCCO1,,30.4 µM (active)
CC1CCC(C(C)CS)CC1S (stereo not drawn),inactive,
CC1COc2ccccc2N1C(=O)C(Cl)Cl (stereo not drawn),inactive,
CCCCCCCCC=O,inactive,
O=C1OC2(c3cc(Br)c(O)c(Br)c3Oc3c2cc(Br)c(O)c3Br)c2c(Cl)c(Cl)c(Cl)c(Cl)c21,,8.52 µM (active)
BrC1CCC(Br)C(Br)CCC(Br)C(Br)CCC1Br (stereo not drawn),inactive,
